Experimental data taken from paper PMC3218832.

Each sequence was assayed against RELB subunit;p50 subunit (Homo sapiens;Homo sapiens, UniProt Q01201;P19838 120-401;7-356) (assay: protein binding microarray; high values mean tight binding). Settings: dsDNA, one strand shown.

Row | Sequence | binding signal [z-score]
1 | CAAGGAGCCCC | 0.0779
2 | CGGTAGCCCCT | 0.503
3 | CAGTAAATCCT | -0.822
4 | AGGTTCGCCCT | -0.727
5 | GAGAGATTCCC | 0.433
6 | GAGGGCCTCCT | -0.873
7 | CAGAAGGCCCC | -0.248
8 | AAAAATCCCCT | 3.22
9 | AAATTGTCCCT | 1.61
10 | AGAAACTTCCC | 0.409
11 | AGGAGAACCCT | -0.652
12 | GAATTTGTCCC | 0.998
13 | AAGATGCCCCC | 0.97
14 | GAAGGCATCCT | -1.29
15 | CAGATAGCCCT | -0.804
16 | GAAGGCGTCCC | 0.147
17 | GGGTTACTCCC | 0.354
18 | GAGAAGCCCCT | 1.22
19 | GGAAGAGCCCT | -0.91

Row | Sequence | binding signal [z-score]
20 | GGAGGAGTCCC | 0.725
21 | CGATTAATCCC | 0.0473
22 | AAGGTATTCCT | -0.322
23 | CAAGGTATCCC | -0.488
24 | AAGAATCCCCC | 2.64
25 | GAATAACTCCT | -0.919
26 | CGAGAATCCCT | 0.305
27 | AAGGTCCCCCC | 1.51
28 | GAAGGCCCCCC | 0.366
29 | CAAAAACCCCT | 2.09
30 | AAGTGAACCCT | -0.923
31 | AAAGGGATCCC | -0.184
32 | CGGAAATCCCT | 0.939
33 | GGAGGTACCCT | 0.0938
34 | CAGGGGACCCT | 0.29
35 | CAATGGTTCCT | -0.727
36 | CAGAGCACCCT | -0.474
37 | CAAGTGGCCCT | -0.596
38 | CAAGTCACCCC | -0.284

Each sequence was assayed against T1, RELB subunit;p52 subunit (Homo sapiens;Homo sapiens, UniProt Q01201;Q00653 120-401;4-332) in the same assay as above. Settings: dsDNA, one strand shown.
T1 sequence 1: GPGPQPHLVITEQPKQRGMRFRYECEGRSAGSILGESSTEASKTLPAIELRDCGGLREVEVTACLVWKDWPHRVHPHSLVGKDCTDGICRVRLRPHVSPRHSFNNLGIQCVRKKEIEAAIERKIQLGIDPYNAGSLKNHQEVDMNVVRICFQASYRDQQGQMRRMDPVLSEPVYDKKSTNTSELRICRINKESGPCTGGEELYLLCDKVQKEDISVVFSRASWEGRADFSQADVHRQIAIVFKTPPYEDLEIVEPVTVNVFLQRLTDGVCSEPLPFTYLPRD
T1 sequence 2: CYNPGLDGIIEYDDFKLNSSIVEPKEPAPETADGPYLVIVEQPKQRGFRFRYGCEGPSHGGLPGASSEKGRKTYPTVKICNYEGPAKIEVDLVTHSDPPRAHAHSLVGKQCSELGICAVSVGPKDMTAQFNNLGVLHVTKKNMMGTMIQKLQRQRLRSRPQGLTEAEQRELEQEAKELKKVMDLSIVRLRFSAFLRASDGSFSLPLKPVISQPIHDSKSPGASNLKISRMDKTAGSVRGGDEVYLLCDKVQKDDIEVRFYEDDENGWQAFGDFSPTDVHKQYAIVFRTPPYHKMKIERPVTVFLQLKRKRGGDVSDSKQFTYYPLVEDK

Row | Sequence | binding signal [z-score]
39 | CAAGGAGCCCC | 0.0984
40 | CGGTAGCCCCT | 0.728
41 | CAGTAAATCCT | -0.598
42 | AGGTTCGCCCT | -0.728
43 | GAGAGATTCCC | 0.292
44 | GAGGGCCTCCT | -0.69
45 | CAGAAGGCCCC | -0.262
46 | AAAAATCCCCT | 2.88
47 | AAATTGTCCCT | 1.7
48 | AGAAACTTCCC | 0.541
49 | AGGAGAACCCT | -0.634
50 | GAATTTGTCCC | 0.873
51 | AAGATGCCCCC | 1.17
52 | GAAGGCATCCT | -1.12
53 | CAGATAGCCCT | -0.675
54 | GAAGGCGTCCC | 0.216
55 | GGGTTACTCCC | 0.378
56 | GAGAAGCCCCT | 1.41
57 | GGAAGAGCCCT | -0.727

Row | Sequence | binding signal [z-score]
58 | GGAGGAGTCCC | 0.409
59 | CGATTAATCCC | -0.161
60 | AAGGTATTCCT | -0.266
61 | CAAGGTATCCC | -0.446
62 | AAGAATCCCCC | 2.41
63 | GAATAACTCCT | -0.853
64 | CGAGAATCCCT | 0.573
65 | AAGGTCCCCCC | 1.74
66 | GAAGGCCCCCC | 0.671
67 | CAAAAACCCCT | 2.18
68 | AAGTGAACCCT | -0.758
69 | AAAGGGATCCC | -0.115
70 | CGGAAATCCCT | 1.47
71 | GGAGGTACCCT | -0.25
72 | CAGGGGACCCT | 0.53
73 | CAATGGTTCCT | -0.56
74 | CAGAGCACCCT | -0.444
75 | CAAGTGGCCCT | -0.32
76 | CAAGTCACCCC | -0.0361
